This passage reports growth results from PubChem BioAssay (NCI).

Molecules are shown by their SMILES. Values joined by “and” are separate entries in the source; they are usually repeats but may differ in a detail not shown here. Equal values may be shown once. About 83,000 compounds went through this panel and 20% of them were active in at least one assay; those are over-represented in the sample as a whole.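 96-well plates, one dose, 48 hours. Percent growth reported; active if below 10.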 Active and inactive are the calls of the source.

One experiment relates to MCF7 breast. In words: NCI-60 one-dose screen, 48 h (100 = growth as untreated, 0 = no growth, -100 = all killed). The note with it: 10 µM. On the procedure: Growth inhibition of the MCF7 human tumor cell line is measured as a screen for anti-cancer activity. Cells are grown in 96 well plates and exposed to the test compound for 48 hours. Compounds are tested at a single concentration, which is 10^-5 M for most compounds. The reported endpoint is percent growth (GI% or GIPRCNT), where numbers from 0 - 100% represent growth inhibition, and numbers from -100% - 0 represent cell death. For example, a value of 40 represents 60% growth inhibition. A value of 0 means no net growth occurred over the course of the experiment. A value of -40 indicates 40% of cells at the beginning of the experiment died by the end of the experiment. A value of -100 means all cells are dead at the end of the experiment.
NCI-60 Human Tumor Cell Lines Screen was performed using the standard one-dose NCI protocol, which is described in more detail at https://dtp.cancer.gov/discovery_development/nci-60/default.htm.
Compounds with GIPRCNT values below 10 were considered active. Activity score was based on GIPRCNT using the following formula: […]
Score is 0 for GIPRCNT values of 100 or above, 50 for GIPRCNT values of 0, and 100 for GIPRCNT values of -100.
As to `CC1=CC(=C(c2ccc(N)cc2)c2ccc(N)cc2)C=CC1=N`, the growth was 9.83% (active) and 19.6% (inactive).
Still for that read-out and setting: under `C=C1C(=O)OC2CC1C(OC(C)=O)C/C(C)=C/CC/C(C)=C\CCC2(C)O` (stereo not given) stands 10.6% (inactive).
Regarding `CN(C)CCOC1(Cc2ccc(Cl)cc2Cl)CCC(C(C)(C)C)CC1` (stereo not given), the growth was -46.4% (active) and -87.7% (active).
Same read-out and setting: under `O=[N+]([O-])c1cc[n+]([O-])cc1` stands 97.6% (inactive); under `COc1ccc(C(=O)C(CN(C)C)CN(C)C)cc1`, 14.3% (inactive).
On the same count and under the same terms, under `Cc1ccc(Sc2ccccc2N)cc1` stands 53.7% (inactive); under `C#CCN(Cc1ccc2nc(N)[nH]c(=O)c2c1)c1ccc(C(=O)NC(CCC(=O)O)C(=O)O)cc1` (stereo not given), 22.4% (inactive); under `Cc1cc(N(CCOS(C)(=O)=O)CCOS(C)(=O)=O)ccc1C=Nc1ccc(-c2nc(Cc3ccccc3)sc2C)cc1`, 36.8% (inactive).

Still in this experiment, the particulars now being: 100 µM.
With `C=C1C(=O)OC2CC1C(OC(C)=O)C/C(C)=C/CC/C(C)=C\CCC2(C)O` (stereo not given), the growth is -90.9% (active).
Still for that read-out and setting: under `COc1cc([C@@H]2c3cc4c(cc3[C@@H](Nc3ccc(NC(=O)c5cc([N+](=O)[O-])cn5C)cc3)[C@H]3COC(=O)[C@H]23)OCO4)cc(OC)c1O` stands 5.63% (active).
